About 8,800 targets were measured; listed, in parts, are those with a hit and a random draw of the rest. About 0.5% of all pairs of compound and target were hits.

Chain of UniProt P14314 (P14314 whole entry, looked up): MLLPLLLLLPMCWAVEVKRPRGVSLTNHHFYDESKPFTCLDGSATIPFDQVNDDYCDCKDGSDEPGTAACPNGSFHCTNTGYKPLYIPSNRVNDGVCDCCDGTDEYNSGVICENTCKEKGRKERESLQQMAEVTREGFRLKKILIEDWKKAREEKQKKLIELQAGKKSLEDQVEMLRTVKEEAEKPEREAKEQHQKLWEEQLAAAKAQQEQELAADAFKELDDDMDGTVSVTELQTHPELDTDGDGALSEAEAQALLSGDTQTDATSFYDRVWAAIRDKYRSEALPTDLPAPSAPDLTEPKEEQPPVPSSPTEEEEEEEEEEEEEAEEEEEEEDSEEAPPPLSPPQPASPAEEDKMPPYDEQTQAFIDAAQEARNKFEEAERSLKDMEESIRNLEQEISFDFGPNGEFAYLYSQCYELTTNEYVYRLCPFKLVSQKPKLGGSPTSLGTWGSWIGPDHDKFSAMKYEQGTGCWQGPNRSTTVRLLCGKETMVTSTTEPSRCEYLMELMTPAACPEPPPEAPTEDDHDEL
Chain of UniProt P48426 (P48426 whole entry, looked up): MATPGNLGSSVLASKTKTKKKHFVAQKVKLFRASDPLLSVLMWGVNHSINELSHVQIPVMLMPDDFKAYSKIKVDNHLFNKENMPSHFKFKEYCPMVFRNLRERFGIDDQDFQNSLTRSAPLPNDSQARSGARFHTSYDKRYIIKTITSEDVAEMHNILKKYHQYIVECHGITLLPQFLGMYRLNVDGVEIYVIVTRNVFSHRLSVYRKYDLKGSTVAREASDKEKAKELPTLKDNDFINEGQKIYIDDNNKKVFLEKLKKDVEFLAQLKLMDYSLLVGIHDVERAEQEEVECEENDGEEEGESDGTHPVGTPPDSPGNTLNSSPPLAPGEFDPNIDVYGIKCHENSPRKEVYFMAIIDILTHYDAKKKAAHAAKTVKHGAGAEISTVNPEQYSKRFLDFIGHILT
Chain of UniProt Q9BZL6 (Q9BZL6 whole entry, looked up): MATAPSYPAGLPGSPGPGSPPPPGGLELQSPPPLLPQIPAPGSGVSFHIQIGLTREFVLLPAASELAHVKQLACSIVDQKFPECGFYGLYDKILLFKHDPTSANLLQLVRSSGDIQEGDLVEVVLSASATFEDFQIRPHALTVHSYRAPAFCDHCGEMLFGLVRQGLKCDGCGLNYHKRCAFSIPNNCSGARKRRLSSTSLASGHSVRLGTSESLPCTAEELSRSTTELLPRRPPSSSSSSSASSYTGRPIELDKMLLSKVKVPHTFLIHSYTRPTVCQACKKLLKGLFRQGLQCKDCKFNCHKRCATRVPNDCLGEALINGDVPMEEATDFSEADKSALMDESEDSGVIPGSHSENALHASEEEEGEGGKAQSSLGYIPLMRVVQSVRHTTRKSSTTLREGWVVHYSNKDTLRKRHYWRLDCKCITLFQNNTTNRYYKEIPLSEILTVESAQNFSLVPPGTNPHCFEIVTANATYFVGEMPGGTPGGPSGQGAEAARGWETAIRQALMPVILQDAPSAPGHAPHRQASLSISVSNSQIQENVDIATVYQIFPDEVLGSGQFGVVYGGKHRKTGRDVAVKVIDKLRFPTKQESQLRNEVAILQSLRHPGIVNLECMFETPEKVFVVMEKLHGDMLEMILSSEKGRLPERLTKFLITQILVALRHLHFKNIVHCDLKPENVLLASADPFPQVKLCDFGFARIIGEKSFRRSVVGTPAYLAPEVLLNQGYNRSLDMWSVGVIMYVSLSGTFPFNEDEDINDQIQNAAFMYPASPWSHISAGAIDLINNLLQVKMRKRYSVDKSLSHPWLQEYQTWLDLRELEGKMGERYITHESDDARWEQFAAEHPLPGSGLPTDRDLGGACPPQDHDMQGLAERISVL
Chain of UniProt O15031 (O15031 whole entry, looked up): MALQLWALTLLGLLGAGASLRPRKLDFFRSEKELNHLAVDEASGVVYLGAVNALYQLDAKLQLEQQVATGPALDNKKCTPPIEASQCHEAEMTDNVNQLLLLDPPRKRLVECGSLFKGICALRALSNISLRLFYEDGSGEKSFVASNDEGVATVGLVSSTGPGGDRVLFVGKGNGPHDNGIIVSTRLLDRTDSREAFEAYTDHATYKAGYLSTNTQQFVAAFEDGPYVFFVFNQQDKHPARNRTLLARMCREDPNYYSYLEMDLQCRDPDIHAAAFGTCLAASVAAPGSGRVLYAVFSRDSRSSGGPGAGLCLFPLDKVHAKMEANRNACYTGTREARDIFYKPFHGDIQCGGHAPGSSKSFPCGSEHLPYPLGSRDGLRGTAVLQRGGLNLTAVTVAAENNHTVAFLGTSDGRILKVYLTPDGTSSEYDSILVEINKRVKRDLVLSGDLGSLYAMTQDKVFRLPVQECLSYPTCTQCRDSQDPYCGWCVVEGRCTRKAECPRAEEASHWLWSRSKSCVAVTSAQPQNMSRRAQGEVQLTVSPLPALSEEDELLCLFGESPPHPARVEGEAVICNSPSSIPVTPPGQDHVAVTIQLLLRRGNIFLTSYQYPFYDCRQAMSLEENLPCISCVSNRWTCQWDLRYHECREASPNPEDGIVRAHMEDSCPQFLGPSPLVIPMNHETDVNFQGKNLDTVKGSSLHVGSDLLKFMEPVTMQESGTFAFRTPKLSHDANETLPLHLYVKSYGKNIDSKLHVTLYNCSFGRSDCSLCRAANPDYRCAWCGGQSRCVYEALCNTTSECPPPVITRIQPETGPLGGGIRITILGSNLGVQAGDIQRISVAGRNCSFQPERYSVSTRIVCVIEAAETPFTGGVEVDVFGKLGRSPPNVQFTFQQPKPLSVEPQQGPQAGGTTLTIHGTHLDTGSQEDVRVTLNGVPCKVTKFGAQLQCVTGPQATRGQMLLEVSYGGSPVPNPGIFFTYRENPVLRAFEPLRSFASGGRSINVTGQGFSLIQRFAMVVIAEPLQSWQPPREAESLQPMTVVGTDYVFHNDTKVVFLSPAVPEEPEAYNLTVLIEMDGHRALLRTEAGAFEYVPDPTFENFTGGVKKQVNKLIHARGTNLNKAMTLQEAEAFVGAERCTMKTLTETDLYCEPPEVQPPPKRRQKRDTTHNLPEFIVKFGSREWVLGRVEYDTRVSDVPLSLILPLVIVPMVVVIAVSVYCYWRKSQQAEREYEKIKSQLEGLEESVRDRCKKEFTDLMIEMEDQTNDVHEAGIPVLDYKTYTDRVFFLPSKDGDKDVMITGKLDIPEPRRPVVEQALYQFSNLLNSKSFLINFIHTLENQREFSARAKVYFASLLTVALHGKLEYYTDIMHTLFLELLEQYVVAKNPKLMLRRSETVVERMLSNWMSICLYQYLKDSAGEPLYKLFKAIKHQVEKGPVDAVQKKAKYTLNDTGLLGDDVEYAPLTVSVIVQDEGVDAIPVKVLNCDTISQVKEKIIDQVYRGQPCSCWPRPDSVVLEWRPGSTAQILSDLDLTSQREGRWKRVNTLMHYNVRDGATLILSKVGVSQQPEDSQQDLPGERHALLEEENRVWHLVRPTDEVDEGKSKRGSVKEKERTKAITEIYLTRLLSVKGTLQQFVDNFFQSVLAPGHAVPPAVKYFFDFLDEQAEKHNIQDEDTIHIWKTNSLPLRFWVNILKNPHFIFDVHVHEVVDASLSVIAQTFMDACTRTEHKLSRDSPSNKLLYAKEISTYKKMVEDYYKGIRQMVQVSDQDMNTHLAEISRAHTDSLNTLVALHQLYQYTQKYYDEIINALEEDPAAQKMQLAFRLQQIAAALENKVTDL
Chain of UniProt Q16877 (Q16877 whole entry, looked up): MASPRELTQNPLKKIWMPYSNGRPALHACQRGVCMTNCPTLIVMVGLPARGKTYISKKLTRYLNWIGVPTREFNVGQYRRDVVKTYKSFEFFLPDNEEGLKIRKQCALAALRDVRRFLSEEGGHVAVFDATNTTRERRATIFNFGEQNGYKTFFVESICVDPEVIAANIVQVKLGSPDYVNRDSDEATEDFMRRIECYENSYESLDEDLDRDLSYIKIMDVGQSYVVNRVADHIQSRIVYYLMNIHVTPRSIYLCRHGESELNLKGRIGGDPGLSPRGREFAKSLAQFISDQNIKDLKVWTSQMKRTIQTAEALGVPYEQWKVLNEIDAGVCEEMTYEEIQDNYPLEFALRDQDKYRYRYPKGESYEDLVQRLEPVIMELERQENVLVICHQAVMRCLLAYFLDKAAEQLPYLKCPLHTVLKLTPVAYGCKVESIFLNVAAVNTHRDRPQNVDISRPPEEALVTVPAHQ
Chain of UniProt Q8N8N7 (Q8N8N7 whole entry, looked up): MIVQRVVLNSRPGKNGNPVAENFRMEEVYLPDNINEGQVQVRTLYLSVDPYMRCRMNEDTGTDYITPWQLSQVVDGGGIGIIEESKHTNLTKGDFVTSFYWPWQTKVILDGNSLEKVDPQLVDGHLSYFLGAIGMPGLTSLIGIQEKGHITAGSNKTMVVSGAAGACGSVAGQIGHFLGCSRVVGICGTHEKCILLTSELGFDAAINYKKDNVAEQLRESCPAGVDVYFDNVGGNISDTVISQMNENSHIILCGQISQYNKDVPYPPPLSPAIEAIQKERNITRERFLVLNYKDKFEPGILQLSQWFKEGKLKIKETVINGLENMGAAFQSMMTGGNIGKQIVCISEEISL
Chain of UniProt Q9NY27 (Q9NY27 whole entry, looked up): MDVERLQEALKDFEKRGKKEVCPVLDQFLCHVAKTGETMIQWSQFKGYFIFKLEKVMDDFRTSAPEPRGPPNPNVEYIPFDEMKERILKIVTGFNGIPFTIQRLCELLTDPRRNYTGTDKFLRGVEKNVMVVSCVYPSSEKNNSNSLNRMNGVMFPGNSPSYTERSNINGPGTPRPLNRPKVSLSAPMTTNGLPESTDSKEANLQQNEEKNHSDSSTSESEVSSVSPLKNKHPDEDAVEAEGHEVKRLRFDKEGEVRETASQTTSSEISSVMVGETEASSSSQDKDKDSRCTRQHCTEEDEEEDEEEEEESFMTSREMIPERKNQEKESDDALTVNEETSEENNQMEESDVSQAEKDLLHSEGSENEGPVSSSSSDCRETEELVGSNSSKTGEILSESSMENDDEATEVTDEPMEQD
Chain of UniProt Q9Y244 (Q9Y244 whole entry, looked up): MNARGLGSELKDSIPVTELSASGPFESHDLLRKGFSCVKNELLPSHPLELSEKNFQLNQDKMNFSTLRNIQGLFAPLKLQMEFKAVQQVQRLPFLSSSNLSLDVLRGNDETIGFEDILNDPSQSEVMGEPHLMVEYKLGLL

Compound in this experiment: CN1CCN(c2nc(C3=C(c4c[nH]c5ccccc45)C(=O)NC3=O)c3ccccc3n2)CC1 [sotrastaurin]
The experiment can be described thus: log2 fold change, soluble protein after heating vs DMSO (PISA); higher = thermal stabilisation; K562 lysate, 10 uM; active = over 0.2 and 3.5 SD of the protein, either way, in both replicates (recomputed). In outline:
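Log-two fold change in thermal stability relative to solvent controls is reported from duplicates. For each sample, crude K562 extract from dounce-homogenised pellets in PBS pH 7.4 with 1 mM MgCl2, at 1 mg/mL protein, was treated with 10 μM compound for 30 min. Aliquots heated for 3 min across 48°C-58°C were pooled, brought to 0.5% NP-40 at 4°C and cleared at 21,000xg for 90 min. The supernatant was quantified by TMTpro 16plex LC-MS/MS with channel sums equalised.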
Take PCIF1 (UniProt Q9H4Z3): the log2 fold change was -0.036 (inactive).

For PEF1 (UniProt Q9UBV8), the log2 fold change is -0.016 (inactive).

As to PMPCA (UniProt Q10713), the log2 fold change is 0.006 (inactive).

For PPP4R2 (UniProt Q9NY27), the log2 fold change is 0.006 (inactive).

As for PLXNB2 (UniProt O15031), the log2 fold change is 0.024 (inactive).

With PIK3R1 (UniProt P27986), the log2 fold change is 0.056 (inactive).

Turning to PTGR2 (UniProt Q8N8N7), the log2 fold change is 0.1 (inactive).

For PFKFB4 (UniProt Q16877), the log2 fold change is 0.043 (inactive).

Consider PFAS (UniProt O15067), for which the log2 fold change was -0.015 (inactive).

Turning to PRKAR2B (UniProt P31323), the log2 fold change is -0.17 (inactive).

In the case of PGRMC1 (UniProt O00264), the log2 fold change was -0.003 (inactive).

Take PPP3CA isoform 2 (UniProt Q08209): the log2 fold change is -0.005 (inactive).

Take PUM1 isoform 3 (UniProt Q14671): the log2 fold change was 0.016 (inactive).

For PRKCB isoform 2 (UniProt P05771), the log2 fold change is 0.505 (active).

On to PIP4K2A (UniProt P48426), for which the log2 fold change was 0.02 (inactive).

Take POLR2B (UniProt P30876): the log2 fold change was 0.024 (inactive).

For PFKFB3 isoform 4 (UniProt Q16875), the log2 fold change was 0.034 (inactive).

As to PCF11 (UniProt O94913), the log2 fold change was 0.006 (inactive).

PRPF38A (UniProt Q8NAV1): the log2 fold change was 0.191 (inactive).

Take POMP (UniProt Q9Y244): the log2 fold change was -0.064 (inactive).

Consider PRKD2 isoform 3 (UniProt Q9BZL6), for which the log2 fold change was 0.085 (inactive).

PPIE (UniProt Q9UNP9): the log2 fold change is 0.067 (inactive).

As to POLR2F (UniProt P61218), the log2 fold change was 0.02 (inactive).

With PWP1 (UniProt Q13610), the log2 fold change is -0.021 (inactive).

For the target PLEKHA5 isoform 6 (UniProt Q9HAU0), the log2 fold change was 0.02 (inactive).

Turning to PHKB isoform 3 (UniProt Q93100), the log2 fold change was -0.014 (inactive).

Consider PRKCSH (UniProt P14314), for which the log2 fold change was 0.018 (inactive).

On to PIK3R2 (UniProt O00459), for which the log2 fold change is 0.091 (inactive).

For PITRM1 isoform 2 (UniProt Q5JRX3), the log2 fold change was 0.007 (inactive).

Take PIKFYVE (UniProt Q9Y2I7): the log2 fold change is 0.038 (inactive).

Turning to PPIL3 (UniProt Q9H2H8), the log2 fold change was -0.03 (inactive).

Turning to PTPN1 (UniProt P18031), the log2 fold change was 0.069 (inactive).

Regarding PPME1 isoform 4 (UniProt Q9Y570), the log2 fold change was -0.008 (inactive).

In the case of PPM1H (UniProt Q9ULR3), the log2 fold change was 0.022 (inactive).

Take PRPF6 (UniProt O94906): the log2 fold change is 0.025 (inactive).

For the target PRRC2A (UniProt P48634), the log2 fold change is -0.014 (inactive).

For PHKA1 (UniProt P46020), the log2 fold change is -0.019 (inactive).

The record behind these values is the supplement of paper PMC10849652.
